Assay results from PubChem BioAssay (NCI).
Compounds without any hit were thinned out: in the full panel of roughly 83,000, 20% have a hit.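 Each cell line was grown in a 96-well plate and treated with one concentration of compound for 48 hours. Values below 10 were considered active.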 Activity calls are given as the source filed them.

Tested on: MCF7 breast
Assay: NCI-60 one-dose screen, 48 h (100 = growth as untreated, 0 = no growth, -100 = all killed)
Details: 10 µM unless noted
Description: Growth inhibition of the MCF7 human tumor cell line is measured as a screen for anti-cancer activity. Cells are grown in 96 well plates and exposed to the test compound for 48 hours. Compounds are tested at a single concentration, which is 10^-5 M for most compounds. The reported endpoint is percent growth (GI% or GIPRCNT), where numbers from 0 - 100% represent growth inhibition, and numbers from -100% - 0 represent cell death. For example, a value of 40 represents 60% growth inhibition. A value of 0 means no net growth occurred over the course of the experiment. A value of -40 indicates 40% of cells at the beginning of the experiment died by the end of the experiment. A value of -100 means all cells are dead at the end of the experiment.
NCI-60 Human Tumor Cell Lines Screen was performed using the standard one-dose NCI protocol, which is described in more detail at https://dtp.cancer.gov/discovery_development/nci-60/default.htm.
Compounds with GIPRCNT values below 10 were considered active. Activity score was based on GIPRCNT using the following formula: […]
Score is 0 for GIPRCNT values of 100 or above, 50 for GIPRCNT values of 0, and 100 for GIPRCNT values of -100.

SMILES | growth
O=C(N/N=C/c1c(Cl)cccc1Cl)c1cccc(Nc2ccnc(C(F)(F)F)c2)c1 | 66.1% (inactive)
COc1ccc(/C=C(/C2=NCCN2)n2ccc3ccccc32)cc1 | 83.4% (inactive)
COc1cc(OC)cc(C(=O)Nc2cc(-c3cccnc3)nc(NCCCN3CCOCC3)n2)c1 | 88% (inactive)
CCN(CC)c1cc(N)c(Cc2c(N)cc(N(CC)CC)cc2Cl)c(Cl)c1 | 24.7% (inactive)
Cc1cccc([N+](=O)[O-])c1I | 114% (inactive)
Nc1ccc(NC(=O)c2ccccc2)c2c1C(=O)c1ccccc1C2=O | 81.6% (inactive)
C=CCCC1(C)NC(=O)NC1=O (stereo not given) | 92.4% (inactive)
CCOc1ccccc1/C=N\Nc1ccc(S(=O)(=O)c2ccc(N/N=C/c3ccccc3OCC)cc2)cc1 | 79.1% (inactive)
Cc1c(Cn2cc(COc3ccc(Br)cc3)nn2)c(C)c(Cn2cc(COc3ccc(Br)cc3)nn2)c(C)c1Cn1cc(COc2ccc(Br)cc2)nn1 | 90% (inactive)
O=C(O)c1cn(C2CC2)c2cc(N3CCN(Cc4cc(Cl)ccc4O)CC3)c(F)cc2c1=O | 54.6% (inactive)
Fc1cc2[nH]ncc2c2c3c(c(-c4cn[nH]c4C(F)(F)F)nc12)C1CCC3C1 (stereo not given) | 2.59% (active)
Nc1nc(N)c2c(n1)NC(c1ccc(F)cc1)C1CCc3ccccc3C1=N2 (stereo not given) | 26.9% (inactive)
COc1ccc2c(c1)C(C)Cc1c(Cl)ncnc1N2C (stereo not given) | 1.16% (active)
COc1ccc(C(=O)c2nccc3cc(OC)c(OC)cc23)cc1OC | 93.2% (inactive)
CC1(C)OC2[C@@H](CNC(=O)NC(=O)NC(=O)CI)O[C@@H](n3cnc4c(NC(=O)Nc5ccccc5)ncnc43)[C@H]2O1 (stereo not given in full) | 33% (inactive)
O=C(N=c1n(-c2ccccc2)nc2n1CCN2C1=NCCN1)c1ccc(Cl)cc1 | 86.4% (inactive)
CCN=C1C=CC(=C(c2ccc(N(CC)CC)cc2)c2ccc(N(CC)CC)cc2)c2ccccc21 | -74% (active)
O=C1CN(Cc2ccc(C(=O)NO)cc2)C(=O)[C@@H](Cc2ccccc2)N1 | 96% (inactive)
CC1Cc2ccc(OCCN(C)C)cc2C1=O (stereo not given) | 100% (inactive)
C=C(C)C1CCC2(C(=O)O)CCC3(C)C(CCC4C5(C)CCC(OC(=O)NCc6ccccc6)C(C)(C)C5CCC43C)C12 (stereo not given) | 35.9% (inactive)

SMILES | growth
Cc1ccc2c(c1)C(C)Cc1c(Cl)ncnc1N2C (stereo not given) | 13.5% (inactive)
COc1cc(C(=O)/C=C/c2c(-c3ccc(F)cc3)nc3sccn23)cc(OC)c1OC | -8.44% (active)
NC(=O)CC1C=CCC1 (stereo not given) | 92.1% (inactive)
CNc1cc(C(=O)O)nc(NC)n1 | 99.4% (inactive)
O=C1COCCN1c1ccc(Nc2nc(Cl)nc(N3CCOCC3)n2)cc1 | 85.5% (inactive)
O=C(CCN1CCCCC1)c1ccc2ccccc2c1 | 87.8% (inactive)
COCCCNc1nc(NC(=O)c2cc(Br)cc(C(F)(F)F)c2)cc(-c2cccnc2)n1 | 83.8% (inactive)
C=C(C)[C@@H]1CC[C@]2(C(=O)OC)CC[C@]3(C)[C@H](CC[C@@H]4[C@@]5(C)CC/C(=N\OCCC(=NCCC#N)NOCCC#N)C(C)(C)[C@@H]5CC[C@]43C)[C@@H]12 | 12.4% [100 µM] (inactive)
COc1ccc2c(c1)c(-c1noc(C(=O)c3cn(C)c4ncc(Br)cc34)n1)cn2C | 79.9% (inactive)
COc1ccc(OC)c([N+](=O)[O-])c1C(=O)CNC(C)=O | 92.7% (inactive)
O=C(Nc1ccc(F)cc1)c1ccccc1 | 96% (inactive)
COc1ccc(C(=O)CSc2nnc(-c3cc(-c4ccccc4)nc4ccccc34)o2)cc1 | 103% (inactive)
Nc1cc(C(=O)O)[nH]c(=S)n1 | 96.2% (inactive)
Cc1ccc(-n2nc3n(/c2=N\C(=O)NS(=O)(=O)c2ccc(C)cc2)CCN3C2=NCCN2)cc1 | 94.6% (inactive)
CC(C)CCSc1nc(N)nc2nc[nH]c12 | 96.1% (inactive)
COc1cc(C)cc2oc3oc(=O)c(-c4nc5ccccc5s4)cc3c(=O)c12 | 84.7% (inactive)
CSc1nc(N)c(N=Nc2ccc(S(=O)(=O)Nc3nnc(C)s3)cc2)c(=O)[nH]1 | 100% (inactive)
Nc1nc(Cl)c2ncn(Cc3cc4c(cc3I)OCO4)c2n1 | 18.9% (inactive)
COc1ccc(C(C(=O)O)c2ccc(OC)cc2)cc1 | 101% (inactive)
CC1(C)CC[C@]2(C(=O)O)CC[C@]3(C)[C@H](CC[C@@H]4[C@@]5(C)CCC(=O)C(C)(C)[C@@H]5CC[C@]43C)[C@H]2[C@H]1OC(=O)C(F)(F)F | -40.1% [100 µM] (active)
